Test results from ChEMBL document CHEMBL5308504, “Tm Shift (DSF) assay results for EUbOPEN Chemogenomics Library” (2023).
Where “and” joins values, the source holds several entries; their conditions need not be identical. Equal values may be shown once.

biological target: Bromodomain-containing protein 4 (Homo sapiens) (UniProt O60885); conditions: Compound concentration 20.0 uM, Protein concentration 2.0 uM, Result type QC Liability

| SMILES | ΔTm [°C] |
| --- | --- |
| CS(C)(=O)=Nc1ccc(-c2ccc(-c3nc4[nH]c(O[C@@H]5CO[C@H]6[C@@H]5OC[C@H]6O)nc4cc3Cl)cc2)cc1 | 1.46 |
| CCCS(=O)(=O)N[C@H]1C[C@@H](N(C)c2ncnc3[nH]ccc23)C1 | -0.54 |
| CN(C)C(=O)Cn1cc(-c2ccc(-c3cncc4ccccc34)cc2)cn1 | -2.19 |
| COc1cc(-c2cn(C)c(=O)c3cnccc23)cc(OC)c1CN(C)C | -0.83 |
| O=C(O)C[C@H]1CC[C@H](c2ccc(NC(=O)c3nnc(Nc4ccc(F)c(F)c4)o3)cc2)CC1 | -0.2 |
| CC(=O)O[C@H]1C(=O)[C@@]2(C)[C@H]([C@H](OC(=O)c3ccccc3)[C@]3(O)C[C@H](OC(=O)[C@H](O)[C@@H](NC(=O)c4ccccc4)c4ccccc4)C(C)=C1C3(C)C)[C@]1(OC(C)=O)CO[C@@H]1C[C@@H]2O | -0.05 |
| Cc1cc(C2CCCNC2)ccc1Nc1ncc(Br)c(NCc2cccc3c2C(C)(C)C(=O)N3)n1 (stereo not given) | -4.96 |
| CN1CC(=O)N(C)c2cnc(Nc3ccc(NC(=O)Nc4cccc(C(=O)O)c4)cc3)nc21 | 0.02 |
| COc1cc(Oc2nc(-c3ccc(NC(=O)C4CCOC4)cc3)nn3c(C)nc(C)c23)cc(OC)c1OC (stereo not given) | -1.75 |
| Cc1cc(=O)oc2cc(NC(=O)[C@H](Cc3ccc(I)cc3)NC(=O)[C@H]3N[C@@H]4CC[C@H]3C4)ccc12 | -0.26 |
| Cc1cccc(-c2[nH]c(CNc3ccccc3F)nc2-c2ccc3ncnn3c2)n1 | -1.53 |
| N[C@@H]1CCCC[C@H]1Oc1ccc2ncc(-c3cc4ccccc4o3)n2n1 | -0.47 |
| CC[C@H](Nc1c(C#N)c(-c2ccc(-c3cccc(C)c3F)cc2)nc2cnccc12)C(=O)O | -2.07 |
| CCCNc1ccc2ncc(-c3ccncc3)n2n1 | -0.06 |
| c1ccc(C(OC2CCN(CCCc3nnn[nH]3)CC2)c2ccccc2)cc1 | -1 |
| CCS(=O)(=O)c1cc2cc(C[C@](O)(CC(C)(C)c3ccc(F)cc3C(N)=O)C(F)(F)F)[nH]c2cn1 | -2.16 |
| O=C(Nc1cc2cc[nH]c(=O)c2cc1Cl)[C@H]1CNC[C@@H]1c1cccnc1 | -1.63 |
| CN(C)[C@H]1CCN(c2cc(C(F)(F)F)c(C#N)c(Nc3cccc(CCC(=O)O)c3)n2)C1 | -0.8 |
| COc1ccc(C(F)(F)F)cc1NC(=O)Nc1ccc(Oc2cc(C)nc(N)n2)c2ccccc12 | -0.19 |
| CCc1c(-c2ccc3[nH]ncc3c2)cnc(N)c1-c1ccc(O)cc1 | -1.17 |

biological target: T1, Transcription intermediary factor 1-alpha (Homo sapiens) (UniProt O15164); conditions: Compound concentration 20.0 uM, Protein concentration 2.0 uM, Result type QC Liability
T1 sequence (whole entry): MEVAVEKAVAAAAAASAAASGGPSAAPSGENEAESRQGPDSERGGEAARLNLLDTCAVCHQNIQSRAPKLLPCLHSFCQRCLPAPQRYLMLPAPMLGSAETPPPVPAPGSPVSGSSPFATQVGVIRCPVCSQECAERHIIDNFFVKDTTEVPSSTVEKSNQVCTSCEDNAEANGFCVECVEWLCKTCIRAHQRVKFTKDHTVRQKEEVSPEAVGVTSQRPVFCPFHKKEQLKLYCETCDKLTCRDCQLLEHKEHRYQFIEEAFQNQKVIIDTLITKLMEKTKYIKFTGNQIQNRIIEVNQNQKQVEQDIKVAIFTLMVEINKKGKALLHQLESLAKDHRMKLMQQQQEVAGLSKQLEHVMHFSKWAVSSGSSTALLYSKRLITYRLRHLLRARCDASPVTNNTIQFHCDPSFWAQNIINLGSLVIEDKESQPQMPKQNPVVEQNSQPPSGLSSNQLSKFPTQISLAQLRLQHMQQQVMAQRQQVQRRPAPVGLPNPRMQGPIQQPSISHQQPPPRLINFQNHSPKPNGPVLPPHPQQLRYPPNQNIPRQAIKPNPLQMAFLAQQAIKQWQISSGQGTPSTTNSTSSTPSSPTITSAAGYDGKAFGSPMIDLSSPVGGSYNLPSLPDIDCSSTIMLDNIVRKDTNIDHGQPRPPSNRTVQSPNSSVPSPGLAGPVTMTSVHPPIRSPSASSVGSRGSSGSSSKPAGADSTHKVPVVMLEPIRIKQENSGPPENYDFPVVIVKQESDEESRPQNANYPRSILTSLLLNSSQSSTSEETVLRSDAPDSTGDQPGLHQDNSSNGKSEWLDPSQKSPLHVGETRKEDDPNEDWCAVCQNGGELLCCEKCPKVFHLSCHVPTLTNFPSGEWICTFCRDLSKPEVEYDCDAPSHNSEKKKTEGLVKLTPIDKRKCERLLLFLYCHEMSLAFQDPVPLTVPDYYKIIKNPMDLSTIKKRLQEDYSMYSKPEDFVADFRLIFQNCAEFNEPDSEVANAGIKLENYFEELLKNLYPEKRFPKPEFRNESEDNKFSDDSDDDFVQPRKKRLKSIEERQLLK

| SMILES | ΔTm |
| --- | --- |
| COCc1nc2cnc3cc(-c4c(C)noc4C)c(OC[C@H]4CCNC4)cc3c2n1[C@H](C)c1ccccc1 | -1.74 °C |
| Cc1cc(CN(CC(=O)Nc2ccc(Cl)cc2Cl)C2CCCCC2)ccc1OCC(=O)O | -0.29 °C |
| CCC(=O)N[C@@H]1CC[C@H](C(=O)N(C)c2ccc(-c3nc4ccccc4o3)cc2)C1 | 0.25 °C |
| O=c1cc(C2CCNCC2)n2nc3cccc(Cl)c3c2[nH]1 | 0.25 °C |
| COc1c(NC(=O)c2cc3cccc(Oc4ccnc(C(=O)N5CCN(C)CC5)c4)c3n2C)cc(C(C)(C)C)cc1NS(C)(=O)=O | -2.21 °C |
| CN(C)C(=O)Cn1cc(-c2nc(C3(c4ccc(-c5cnc(N)nc5)cc4)CC3)no2)cn1 | 0.32 °C |
| COc1ccc(CC[C@@H](OC(=O)[C@H]2CCCCN2C(=O)[C@@H](c2cc(OC)c(OC)c(OC)c2)C2CCCCC2)c2cccc(OCCN3CCOCC3)c2)cc1OC | -1.63 °C |
| Cc1ccc(NC(=O)c2ccc(CN3CC[C@H](N(C)C)C3)c(C(F)(F)F)c2)cc1Nc1nccc(-c2cncnc2)n1 | -0.69 °C |
| CNC(=O)c1cc(C(=O)N[C@H]2[C@@H]3COC[C@@H]32)cc2c1O[C@@H](CF)[C@@H]2c1ccccc1 | -2.85 °C |
| CCCc1c(OCCCOc2ccc(OCC(=O)O)cc2)ccc(C(C)=O)c1O | -1.6 °C |
| CCC(C(=O)Nc1ccc(-c2cc3ccccc3s2)c(C(N)=O)c1)c1nccs1 (stereo not given) | 0.44 °C |
| O=C(Nc1cccc(Nc2nccc(Nc3cccc(C(F)(F)F)c3)n2)c1)C1CC1 | 1.03 °C |
| CNC(=O)COc1cc2cc(Nc3nc(N4CCC(C(=O)N(C)C)CC4)ncc3Cl)cc(OC)c2n(C)c1=O | -0.08 °C |
| COc1ccccc1N1CCN(c2ncnc3c2cnn3-c2ccccc2)CC1 | 0.1 °C |
| CNC(=O)c1cc(C(=O)N[C@H]2[C@@H]3COC[C@@H]32)cc2c1O[C@H](CF)[C@H]2c1ccccc1 | -2.73 °C |
| Nc1ncnc2c1ccn2[C@@H]1O[C@H]([C@@H](O)c2ccccc2)[C@@H](O)[C@H]1O | -3.4 °C |
| COCc1c(-c2cc3cc(C)cc(OC)c3s2)c2c(N)ncnn2c1CN[C@@H]1CCNC1=O | 0.22 °C |
| CS(C)(=O)=Nc1ccc(-c2ccc(-c3nc4[nH]c(O[C@@H]5CO[C@H]6[C@@H]5OC[C@H]6O)nc4cc3Cl)cc2)cc1 | 0.39 °C |
| CCCS(=O)(=O)N[C@H]1C[C@@H](N(C)c2ncnc3[nH]ccc23)C1 | -3.66 °C |
| CN(C)C(=O)Cn1cc(-c2ccc(-c3cncc4ccccc34)cc2)cn1 | 0.13 °C |

| SMILES | ΔTm |
| --- | --- |
| COc1cc(-c2cn(C)c(=O)c3cnccc23)cc(OC)c1CN(C)C | 0.37 °C |
| O=C(O)C[C@H]1CC[C@H](c2ccc(NC(=O)c3nnc(Nc4ccc(F)c(F)c4)o3)cc2)CC1 | 0.52 °C |
| CC(=O)O[C@H]1C(=O)[C@@]2(C)[C@H]([C@H](OC(=O)c3ccccc3)[C@]3(O)C[C@H](OC(=O)[C@H](O)[C@@H](NC(=O)c4ccccc4)c4ccccc4)C(C)=C1C3(C)C)[C@]1(OC(C)=O)CO[C@@H]1C[C@@H]2O | -0.24 °C |
| Cc1cc(C2CCCNC2)ccc1Nc1ncc(Br)c(NCc2cccc3c2C(C)(C)C(=O)N3)n1 (stereo not given) | -2.52 °C |
| CN1CC(=O)N(C)c2cnc(Nc3ccc(NC(=O)Nc4cccc(C(=O)O)c4)cc3)nc21 | -0.69 °C |
| COc1cc(Oc2nc(-c3ccc(NC(=O)C4CCOC4)cc3)nn3c(C)nc(C)c23)cc(OC)c1OC (stereo not given) | 0.42 °C |
| Cc1cc(=O)oc2cc(NC(=O)[C@H](Cc3ccc(I)cc3)NC(=O)[C@H]3N[C@@H]4CC[C@H]3C4)ccc12 | 0.3 °C |
| COc1ccc2c(O[C@@H]3C[C@H]4C(=O)N[C@]5(C(=O)O)CC5/C=C\CCCCC[C@H](NC(=O)OC5CCCC5)C(=O)N4C3)cc(-c3csc(NC(=O)C(C)C)n3)nc2c1C (stereo not given in full) | 0.14 °C [middle of 4 runs] |
| CCNC(=O)c1ccc2c(c1)NC(=O)/C2=C(\Nc1ccc(CN(C)C)cc1)c1ccccc1 | 0.37 °C and -3.62 °C |
| Cc1cccc(-c2[nH]c(CNc3ccccc3F)nc2-c2ccc3ncnn3c2)n1 | -2.12 °C |
| N[C@@H]1CCCC[C@H]1Oc1ccc2ncc(-c3cc4ccccc4o3)n2n1 | -0.16 °C |
| CC[C@H](Nc1c(C#N)c(-c2ccc(-c3cccc(C)c3F)cc2)nc2cnccc12)C(=O)O | -1.52 °C |
| COc1ccccc1S(=O)(=O)Nc1ccc2c(c1)CN(C)C(=O)N2 | -1.03 °C |
| CCCNc1ccc2ncc(-c3ccncc3)n2n1 | -2.61 °C |
| c1ccc(C(OC2CCN(CCCc3nnn[nH]3)CC2)c2ccccc2)cc1 | -0.6 °C |
| CCS(=O)(=O)c1cc2cc(C[C@](O)(CC(C)(C)c3ccc(F)cc3C(N)=O)C(F)(F)F)[nH]c2cn1 | 0.37 °C |
| O=C(Nc1cc2cc[nH]c(=O)c2cc1Cl)[C@H]1CNC[C@@H]1c1cccnc1 | -2.69 °C |
| CN(C)[C@H]1CCN(c2cc(C(F)(F)F)c(C#N)c(Nc3cccc(CCC(=O)O)c3)n2)C1 | 0.26 °C |
| COc1ccc(C(F)(F)F)cc1NC(=O)Nc1ccc(Oc2cc(C)nc(N)n2)c2ccccc12 | -0.94 °C |
| CCc1c(-c2ccc3[nH]ncc3c2)cnc(N)c1-c1ccc(O)cc1 | -2.74 °C |
